Compounds without any hit were thinned out: in the full panel of roughly 83,000, 20% have a hit.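 Negative percent growth values reflect cell death: -40 means 40% of the cells present at the start died, and -100 means all died.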 A number with no mark means an inactive call. Active and inactive are the calls of the source. The calls were made as follows: active = growth percent below 10; inactive = the rest.
These compounds were tested on A549/ATCC NSCLC (assay: NCI-60 one-dose screen, 48 h (100 = growth as untreated, 0 = no growth, -100 = all killed)). Conditions: 10 µM unless noted.

| SMILES | growth |
| --- | --- |
| CCN(CC)CCOc1nc2c3ccc(Cl)cc3nn2c2ccccc12 | 16.3% |
| COc1cc2c(cc1O)[C@@]1(C)[C@H](c3ccccc3Br)OC(=O)N1CC2 | 79.6% |
| CC(C)(C)c1cc(C=Nc2cccc(C(F)(F)F)c2)c(O)c(C(C)(C)C)c1 | 84.1% |
| CCCCCCNc1nc(NCCCCCC)c2[nH]c(NCCCCCC)nc2n1 | 7.63% (active) |
| CC(/C=C1\SC(=S)N(CC(=O)NC(Cc2c[nH]c3ccccc23)C(=O)O)C1=O)=C\c1ccccc1 (configuration not stated) | 103% |
| O=C(CCCCl)NNc1nccc(Nc2ccc(S(=O)(=O)Nc3ccncc3)cc2)n1 | 96.6% |
| Nc1ncnc2c1c(-c1ccc(Oc3ccccc3)cc1)nn2CC1SSCC1O (configuration not stated) | 42.3% |
| COc1ccc(NC(=O)c2sc3nc(C)c(C(O)c4ccccc4)cc3c2N)cc1 (configuration not stated) | 24.9% |
| COc1cccc(C(=O)OCC(O)C(=O)NC23CC4CC(CC(C4)C2)C3)c1 (configuration not stated) | 90.1% |
| O=C(CBr)CN1C(=O)c2ccccc2C1=O | 103% |
| CCn1cc(C(=O)NN=C2CCCCCC2)c(=O)c2ccc(C)nc21 | 82.6% |
| Nc1c(C(=O)Nc2ccccn2)sc2nc3c(cc12)C(O)CCC3 (configuration not stated) | 36.4% |
| COc1ccc(NC(=O)c2ccc(C(=O)Nc3ccc(OC)cc3OC)cc2)c(OC)c1 | 85% |
| O=C(Nc1ncc(Cc2ccccc2Cl)s1)c1cccs1 | 54.1% |
| COc1ccc2nc3ccccc3c(NCc3ccccc3)c2c1 | 18.2% |
| Fc1ccc(COc2ccc(Nc3ncnc4sc5c(c34)CCCC5)cc2)cc1 | 88.4% |
| COc1ccc(C2=Nc3c/c(=C\c4c(O)[nH]c5cc(Cl)ccc45)ccc3=N2)cc1 | 74.9% |
| N#Cc1c(N2CCOCC2)nc(=S)[nH]c1-c1ccccc1 | 85.6% |
| O=C1CCC(C(=O)NN(c2ccccc2)c2ccccc2)N1 (configuration not stated) | 103% |
| C/C(C=O)=C\c1ccc2c(c1)OCO2 | 105% |
| COc1cc2c(/C=C3\C(=O)Nc4ccccc43)c(C(=O)O)[nH]c2cc1C | 106% |
| C/C(=N\Nc1nc(C)cs1)c1cc2ccccc2o1 | 88% |

These compounds were tested on 786-0 renal in the same assay as above. Conditions: 10 µM unless noted.

| SMILES | growth |
| --- | --- |
| COC(=O)C1=Nc2ccc(F)cc2/C1=C\c1sc(Nc2ccc(O)cc2)nc1O | 66.1% |
| COc1ccc(OC)c(Nc2nnc(-c3ccc(Cl)cc3)o2)c1 | 26.4% |
| O=C(OC[C@@H]1CO1)c1cccc2c(=O)c3ccccc3[nH]c12 | -8.54% (active) |
| CNC(=O)c1c(NC(=O)c2ccc(C(C)(C)C)cc2)sc2c(CN(C)C)c(O)ccc12 | -76.9% (active) |
| C=C1C(=O)O[C@H]2[C@H]1CC/C(COC(=O)c1cc3cc(F)ccc3[nH]1)=C\CC[C@@]1(C)O[C@@H]21 | -89.6% (active) |
| COc1ccc2[nH]cc(-c3nc(-c4cn(C)c5ccncc45)cs3)c2c1 | 79% |
| Brc1ccc(-c2cnc3nonc3n2)cc1 | 84.2% |
| CC(C)CN1CC(C(=O)Nc2ccc3c(c2)-c2ccccc2C3)CC1=O (configuration not stated) | 70.7% [50 µM] |
| COc1cc2ncnc(Nc3ccc(F)c(Cl)c3)c2cc1OCC(=O)N1CCN(c2ccc(F)cc2)CC1 | 79% |
| COc1ccc(-c2cn(-c3ccc(Cl)cc3)c(SCC(=O)c3ccc([N+](=O)[O-])cc3)n2)cc1 | 52.9% |
| CCN(CC)S(=O)(=O)c1ccc(S(=O)(=O)N2CCC[C@@H](C(=O)N3CCN(C(=O)OC(C)(C)C)CC3)C2)cc1 | 92.8% |
| O=C(c1ccc(Cl)cc1Cl)N1c2ccccc2Sc2ccccc21 | 67% |
| COc1ccc(C2C3=C(COC3=O)N(CCO)c3cc4c(cc32)OCCO4)cc1OC (configuration not stated) | 27.7% |
| N#C/C(=C\c1ccc(-c2ccc(Cl)cc2)o1)c1ccc(Cl)cc1 | -0.442% (active) |
| COc1ccc(C2CC(c3ccc(Nc4nc(Nc5ccc(F)cc5)nc(Nc5ccc(F)cc5)n4)cc3)=NN2C(C)=O)cc1 (configuration not stated) | 82% |
| CCN(CC)CCOc1nc2c3ccc(Cl)cc3nn2c2ccccc12 | 23.6% |
| COc1cc2c(cc1O)[C@@]1(C)[C@H](c3ccccc3Br)OC(=O)N1CC2 | 104% |
| CC(C)(C)c1cc(C=Nc2cccc(C(F)(F)F)c2)c(O)c(C(C)(C)C)c1 | 107% |
| CCCCCCNc1nc(NCCCCCC)c2[nH]c(NCCCCCC)nc2n1 | 68.2% |
| COc1ccc(C2C(C#N)=C(N)Oc3c2sc2c(Br)cccc32)cc1 (configuration not stated) | 29.6% |

| SMILES | growth |
| --- | --- |
| CC(/C=C1\SC(=S)N(CC(=O)NC(Cc2c[nH]c3ccccc23)C(=O)O)C1=O)=C\c1ccccc1 (configuration not stated) | 102% |
| CCOC(=O)c1c(NC(=O)c2ccc(OC)cc2)sc2c(CN(C)C)c(O)ccc12 | 63.4% |
| O=C(CCCCl)NNc1nccc(Nc2ccc(S(=O)(=O)Nc3ccncc3)cc2)n1 | 95.2% |
| Nc1ncnc2c1c(-c1ccc(Oc3ccccc3)cc1)nn2CC1SSCC1O (configuration not stated) | 63.8% |
| COc1ccc(NC(=O)c2sc3nc(C)c(C(O)c4ccccc4)cc3c2N)cc1 (configuration not stated) | 40.7% |
| COc1cccc(C(=O)OCC(O)C(=O)NC23CC4CC(CC(C4)C2)C3)c1 (configuration not stated) | 101% |
| O=C(CBr)CN1C(=O)c2ccccc2C1=O | 101% |
| O=C(NCc1ccccc1O)c1cccc2ccccc12 | 72.7% |
| CCn1cc(C(=O)NN=C2CCCCCC2)c(=O)c2ccc(C)nc21 | 87.2% |
| Nc1c(C(=O)Nc2ccccn2)sc2nc3c(cc12)C(O)CCC3 (configuration not stated) | 32.9% |
| COc1ccc(NC(=O)c2ccc(C(=O)Nc3ccc(OC)cc3OC)cc2)c(OC)c1 | 51.2% |
| O=C(Nc1ncc(Cc2ccccc2Cl)s1)c1cccs1 | 86.1% |
| COc1ccc2nc3ccccc3c(NCc3ccccc3)c2c1 | 22.3% |
| Fc1ccc(COc2ccc(Nc3ncnc4sc5c(c34)CCCC5)cc2)cc1 | 94.6% |
| COc1ccc(C2=Nc3c/c(=C\c4c(O)[nH]c5cc(Cl)ccc45)ccc3=N2)cc1 | 90.8% |
| N#Cc1c(N2CCOCC2)nc(=S)[nH]c1-c1ccccc1 | 82.9% |
| O=C1CCC(C(=O)NN(c2ccccc2)c2ccccc2)N1 (configuration not stated) | 48.9% |
| C/C(C=O)=C\c1ccc2c(c1)OCO2 | 107% |
| COc1cc2c(/C=C3\C(=O)Nc4ccccc43)c(C(=O)O)[nH]c2cc1C | 108% |
| C/C(=N\Nc1nc(C)cs1)c1cc2ccccc2o1 | 104% |

Source: PubChem BioAssay (NCI)
